According to article PMC7862700, “An all-to-all approach to the identification of sequence-specific readers for epigenetic DNA modifications on cytosine”:

Columns and labels:
Assay in all cases: DAPPL (digital affinity profiling via proximity ligation, sequencing); 10 mM Tris-HCl pH 7.5, 50 mM NaCl, 1 mM DTT, 4% glycerol, room temperature, 30 min; GST-TFs on glutathione beads, 16-mer random dsDNA library, 0.1% formaldehyde crosslink after washing; high values mean tight binding
[1] = molecular target: T1, FEV (Homo sapiens, UniProt Q99581 1-238); settings: protein: recombinant; tags: N-terminal GST; dsDNA, one strand shown
T1 sequence: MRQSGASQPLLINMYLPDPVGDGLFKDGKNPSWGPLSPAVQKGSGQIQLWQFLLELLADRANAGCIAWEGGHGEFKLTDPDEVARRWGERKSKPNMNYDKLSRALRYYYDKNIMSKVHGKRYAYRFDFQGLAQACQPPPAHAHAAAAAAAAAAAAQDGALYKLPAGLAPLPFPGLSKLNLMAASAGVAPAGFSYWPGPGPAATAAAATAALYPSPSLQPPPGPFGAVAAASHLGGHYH
Outline: (§1)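 GST fusions of human transcription factors were expressed in yeast and captured with glutathione beads. Once given DNA barcodes and pooled alongside a tag-only sample, they were incubated for 30 min at room temperature with 200 nmole of a random double-stranded 16-mer DNA library in Tris/NaCl/DTT/glycerol buffer, then washed, crosslinked (0.1% formaldehyde), proximity-ligated, PCR-amplified and sequenced on an Illumina NextSeq500. The binding signal of each hexamer is its read frequency for a factor divided by its frequency for the tag-only sample.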

[2] = molecular target: ETV5 (Homo sapiens, UniProt P41161 1-510); settings: protein: recombinant; tags: N-terminal GST; dsDNA, one strand shown
Outline: as §1

[3] = molecular target: HSF1 (Homo sapiens, UniProt Q00613 1-529); settings: protein: recombinant; tags: N-terminal GST; chain copies: 3; dsDNA, one strand shown
Outline: as §1

[4] = molecular target: T2, SPIC (Homo sapiens, UniProt Q8N5J4 1-248); settings: protein: recombinant; tags: N-terminal GST; dsDNA, one strand shown
T2 sequence: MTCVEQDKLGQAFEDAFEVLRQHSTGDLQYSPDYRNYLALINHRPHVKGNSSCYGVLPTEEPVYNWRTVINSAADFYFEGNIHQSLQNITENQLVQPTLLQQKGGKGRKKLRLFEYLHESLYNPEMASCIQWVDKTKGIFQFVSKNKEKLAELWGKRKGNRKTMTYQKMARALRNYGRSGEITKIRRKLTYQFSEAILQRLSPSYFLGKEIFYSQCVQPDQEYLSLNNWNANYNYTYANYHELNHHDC
Outline: as §1

[5] = molecular target: ELF4 (Homo sapiens, UniProt Q99607 1-663); settings: protein: recombinant; tags: N-terminal GST; dsDNA, one strand shown
Outline: as §1

[6] = molecular target: T3, ELK4 (Homo sapiens, UniProt P28324-2 1-405); settings: protein: recombinant; tags: N-terminal GST; dsDNA, one strand shown
T3 sequence: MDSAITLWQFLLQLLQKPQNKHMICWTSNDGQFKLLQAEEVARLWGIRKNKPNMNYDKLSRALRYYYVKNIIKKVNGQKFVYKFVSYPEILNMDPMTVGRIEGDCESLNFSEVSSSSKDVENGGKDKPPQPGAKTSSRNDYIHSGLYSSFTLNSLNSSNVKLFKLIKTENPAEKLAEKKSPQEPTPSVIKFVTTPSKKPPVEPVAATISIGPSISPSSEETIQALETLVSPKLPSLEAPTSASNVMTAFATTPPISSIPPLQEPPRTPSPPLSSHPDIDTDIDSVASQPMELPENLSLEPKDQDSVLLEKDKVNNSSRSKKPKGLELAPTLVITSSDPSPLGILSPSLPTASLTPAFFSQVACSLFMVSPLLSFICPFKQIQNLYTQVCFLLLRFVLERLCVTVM
Outline: as §1

[7] = molecular target: T4, ETV2 (Homo sapiens, UniProt O00321 1-342); settings: protein: recombinant; tags: N-terminal GST; dsDNA, one strand shown
T4 sequence: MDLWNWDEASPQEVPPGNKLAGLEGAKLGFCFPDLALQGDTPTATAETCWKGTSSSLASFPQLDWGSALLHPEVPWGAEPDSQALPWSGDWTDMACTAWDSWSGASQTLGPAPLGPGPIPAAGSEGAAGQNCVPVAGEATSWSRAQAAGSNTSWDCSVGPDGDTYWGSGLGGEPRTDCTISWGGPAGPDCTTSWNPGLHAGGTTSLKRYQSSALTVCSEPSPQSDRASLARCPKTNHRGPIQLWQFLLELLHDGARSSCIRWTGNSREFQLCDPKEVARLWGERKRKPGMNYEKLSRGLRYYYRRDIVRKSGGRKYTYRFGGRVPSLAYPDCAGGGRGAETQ
Outline: as §1

[8] = molecular target: T5, ELF3 (Homo sapiens, UniProt P78545 1-371); settings: protein: recombinant; tags: N-terminal GST; dsDNA, one strand shown
T5 sequence: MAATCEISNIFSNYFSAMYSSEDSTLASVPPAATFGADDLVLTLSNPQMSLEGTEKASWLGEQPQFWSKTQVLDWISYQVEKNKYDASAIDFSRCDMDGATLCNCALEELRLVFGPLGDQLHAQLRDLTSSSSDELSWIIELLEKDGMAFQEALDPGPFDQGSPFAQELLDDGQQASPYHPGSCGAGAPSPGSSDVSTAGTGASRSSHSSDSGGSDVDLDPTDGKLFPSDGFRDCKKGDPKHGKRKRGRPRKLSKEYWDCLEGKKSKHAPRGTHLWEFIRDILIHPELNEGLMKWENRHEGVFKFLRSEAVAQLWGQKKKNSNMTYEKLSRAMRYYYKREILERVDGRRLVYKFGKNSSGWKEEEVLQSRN
Outline: as §1

[9] = molecular target: CRX (Homo sapiens, UniProt O43186 1-299); settings: protein: recombinant; tags: N-terminal GST; dsDNA, one strand shown
Outline: as §1

[10] = molecular target: ETV1 (Homo sapiens, UniProt P50549 1-477); settings: protein: recombinant; tags: N-terminal GST; dsDNA, one strand shown
Outline: as §1

[11] = molecular target: T6, ERF (Homo sapiens, UniProt P50548 1-548); settings: protein: recombinant; tags: N-terminal GST; dsDNA, one strand shown
T6 sequence: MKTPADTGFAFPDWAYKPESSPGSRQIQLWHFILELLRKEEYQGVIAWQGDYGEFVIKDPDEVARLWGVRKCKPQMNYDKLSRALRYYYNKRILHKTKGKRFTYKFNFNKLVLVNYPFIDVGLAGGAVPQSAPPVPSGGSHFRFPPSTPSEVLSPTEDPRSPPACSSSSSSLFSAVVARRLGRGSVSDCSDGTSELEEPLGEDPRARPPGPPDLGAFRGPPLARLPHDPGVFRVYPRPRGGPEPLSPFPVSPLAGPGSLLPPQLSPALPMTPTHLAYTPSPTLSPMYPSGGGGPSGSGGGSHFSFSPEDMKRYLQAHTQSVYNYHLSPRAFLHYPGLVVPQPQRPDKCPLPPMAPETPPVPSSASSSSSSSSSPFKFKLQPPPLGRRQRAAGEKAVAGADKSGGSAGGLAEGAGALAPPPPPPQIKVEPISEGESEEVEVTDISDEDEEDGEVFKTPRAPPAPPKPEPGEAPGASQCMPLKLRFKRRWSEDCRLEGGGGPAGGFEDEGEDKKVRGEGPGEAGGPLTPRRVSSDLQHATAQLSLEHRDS
Outline: as §1

[12] = molecular target: T7, ETV3L (Homo sapiens, UniProt Q6ZN32 1-361); settings: protein: recombinant; tags: N-terminal GST; dsDNA, one strand shown
T7 sequence: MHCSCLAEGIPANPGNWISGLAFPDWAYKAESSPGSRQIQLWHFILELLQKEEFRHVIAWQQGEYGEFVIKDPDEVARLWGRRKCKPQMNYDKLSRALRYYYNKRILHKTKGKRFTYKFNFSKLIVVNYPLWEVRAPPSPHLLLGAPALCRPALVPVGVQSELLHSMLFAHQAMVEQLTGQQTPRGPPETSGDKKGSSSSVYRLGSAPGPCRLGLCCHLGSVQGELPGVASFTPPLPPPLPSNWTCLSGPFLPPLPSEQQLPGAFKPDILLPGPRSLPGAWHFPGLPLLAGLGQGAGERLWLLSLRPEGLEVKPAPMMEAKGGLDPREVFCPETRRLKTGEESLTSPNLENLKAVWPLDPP
Outline: as §1

[13] = molecular target: T8, ETS2 (Homo sapiens, UniProt P15036 1-469); settings: protein: recombinant; tags: N-terminal GST; dsDNA, one strand shown
T8 sequence: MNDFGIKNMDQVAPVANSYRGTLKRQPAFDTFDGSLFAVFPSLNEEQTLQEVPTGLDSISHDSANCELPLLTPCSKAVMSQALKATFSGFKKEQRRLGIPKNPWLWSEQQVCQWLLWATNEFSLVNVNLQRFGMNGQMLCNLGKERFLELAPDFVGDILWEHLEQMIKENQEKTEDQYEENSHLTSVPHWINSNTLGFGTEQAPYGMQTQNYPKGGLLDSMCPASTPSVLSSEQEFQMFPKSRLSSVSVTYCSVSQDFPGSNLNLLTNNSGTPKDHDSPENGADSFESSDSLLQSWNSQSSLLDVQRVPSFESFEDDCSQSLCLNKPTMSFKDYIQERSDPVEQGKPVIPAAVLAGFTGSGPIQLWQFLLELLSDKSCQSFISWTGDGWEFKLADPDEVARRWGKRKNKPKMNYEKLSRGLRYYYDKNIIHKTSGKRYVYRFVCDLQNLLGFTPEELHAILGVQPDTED
Outline: as §1

[14] = molecular target: T9, SPDEF (Homo sapiens, UniProt O95238 1-335); settings: protein: recombinant; tags: N-terminal GST; dsDNA, one strand shown
T9 sequence: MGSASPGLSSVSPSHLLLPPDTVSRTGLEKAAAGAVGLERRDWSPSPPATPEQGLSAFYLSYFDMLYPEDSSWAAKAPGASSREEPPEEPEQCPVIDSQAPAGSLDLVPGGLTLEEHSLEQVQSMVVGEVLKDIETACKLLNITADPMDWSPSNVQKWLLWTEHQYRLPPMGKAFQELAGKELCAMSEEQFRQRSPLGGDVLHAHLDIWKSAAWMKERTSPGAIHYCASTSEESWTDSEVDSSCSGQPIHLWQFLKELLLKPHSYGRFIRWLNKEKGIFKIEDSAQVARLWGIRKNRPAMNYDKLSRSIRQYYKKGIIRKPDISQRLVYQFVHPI
Outline: as §1

[15] = molecular target: T10, ETV7 (Homo sapiens, UniProt Q9Y603 1-341); settings: protein: recombinant; tags: N-terminal GST; dsDNA, one strand shown
T10 sequence: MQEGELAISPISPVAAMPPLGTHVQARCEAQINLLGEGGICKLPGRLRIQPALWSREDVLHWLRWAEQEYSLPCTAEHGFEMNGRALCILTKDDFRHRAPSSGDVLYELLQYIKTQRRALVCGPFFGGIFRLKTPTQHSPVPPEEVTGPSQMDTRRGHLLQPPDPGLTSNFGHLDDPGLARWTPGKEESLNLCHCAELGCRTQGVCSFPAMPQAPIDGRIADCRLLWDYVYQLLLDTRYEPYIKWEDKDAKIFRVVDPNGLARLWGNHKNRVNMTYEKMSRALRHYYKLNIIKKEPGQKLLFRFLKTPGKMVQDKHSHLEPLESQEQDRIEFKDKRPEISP
Outline: as §1

[16] = molecular target: T11, ELF5 (Homo sapiens, UniProt Q9UKW6-2 1-255); settings: protein: recombinant; tags: N-terminal GST; dsDNA, one strand shown
T11 sequence: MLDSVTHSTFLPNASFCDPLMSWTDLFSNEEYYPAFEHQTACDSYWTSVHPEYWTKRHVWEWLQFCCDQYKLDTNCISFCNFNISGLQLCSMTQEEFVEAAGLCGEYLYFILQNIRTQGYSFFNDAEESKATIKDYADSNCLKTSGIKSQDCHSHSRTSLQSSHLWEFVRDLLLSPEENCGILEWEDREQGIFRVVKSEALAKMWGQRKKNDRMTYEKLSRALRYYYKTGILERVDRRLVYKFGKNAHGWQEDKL
Outline: as §1

[17] = molecular target: T12, ETV3 (Homo sapiens, UniProt P41162-2 1-143); settings: protein: recombinant; tags: N-terminal GST; dsDNA, one strand shown
T12 sequence: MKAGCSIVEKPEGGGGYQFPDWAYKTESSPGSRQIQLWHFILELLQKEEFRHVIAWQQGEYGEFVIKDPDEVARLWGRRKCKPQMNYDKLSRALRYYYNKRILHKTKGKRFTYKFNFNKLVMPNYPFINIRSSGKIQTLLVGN
Outline: as §1

[18] = molecular target: ETV6 (Homo sapiens, UniProt P41212 1-452); settings: protein: recombinant; tags: N-terminal GST; dsDNA, one strand shown
Outline: as §1

Sequence of ETV6 (P41212 whole entry): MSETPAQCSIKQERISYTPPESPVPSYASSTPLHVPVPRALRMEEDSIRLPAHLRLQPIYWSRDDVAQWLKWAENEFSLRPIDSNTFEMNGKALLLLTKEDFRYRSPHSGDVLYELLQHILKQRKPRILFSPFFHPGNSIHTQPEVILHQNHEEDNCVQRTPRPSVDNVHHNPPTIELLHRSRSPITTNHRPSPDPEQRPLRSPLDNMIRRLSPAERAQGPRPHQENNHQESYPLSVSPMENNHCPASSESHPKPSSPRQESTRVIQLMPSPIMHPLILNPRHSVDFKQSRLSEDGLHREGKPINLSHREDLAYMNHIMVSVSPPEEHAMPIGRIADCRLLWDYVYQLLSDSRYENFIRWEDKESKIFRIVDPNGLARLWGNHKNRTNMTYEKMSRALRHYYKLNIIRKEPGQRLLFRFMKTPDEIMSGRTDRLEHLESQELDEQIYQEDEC
Sequence of CRX (O43186 whole entry): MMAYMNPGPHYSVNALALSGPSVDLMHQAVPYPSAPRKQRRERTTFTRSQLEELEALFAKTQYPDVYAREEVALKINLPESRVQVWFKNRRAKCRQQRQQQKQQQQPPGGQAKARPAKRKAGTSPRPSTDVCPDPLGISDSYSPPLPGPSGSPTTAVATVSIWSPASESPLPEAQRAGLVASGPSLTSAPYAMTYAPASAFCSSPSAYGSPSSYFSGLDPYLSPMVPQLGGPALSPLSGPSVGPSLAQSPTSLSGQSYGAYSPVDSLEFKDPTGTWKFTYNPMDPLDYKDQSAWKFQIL
Sequence of ETV1 (P50549 whole entry): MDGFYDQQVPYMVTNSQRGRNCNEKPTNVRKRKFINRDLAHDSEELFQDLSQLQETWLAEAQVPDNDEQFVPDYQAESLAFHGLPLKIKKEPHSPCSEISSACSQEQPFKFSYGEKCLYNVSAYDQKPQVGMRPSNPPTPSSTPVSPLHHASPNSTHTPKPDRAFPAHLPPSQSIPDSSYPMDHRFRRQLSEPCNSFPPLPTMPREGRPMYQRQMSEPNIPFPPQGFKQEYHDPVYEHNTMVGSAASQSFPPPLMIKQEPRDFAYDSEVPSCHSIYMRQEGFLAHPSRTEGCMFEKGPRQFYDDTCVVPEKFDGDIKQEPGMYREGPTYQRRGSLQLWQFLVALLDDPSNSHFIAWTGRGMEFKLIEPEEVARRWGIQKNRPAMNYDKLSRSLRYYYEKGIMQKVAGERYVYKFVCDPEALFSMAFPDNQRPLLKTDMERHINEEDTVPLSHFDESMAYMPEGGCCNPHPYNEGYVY
Sequence of ELF4 (Q99607 whole entry): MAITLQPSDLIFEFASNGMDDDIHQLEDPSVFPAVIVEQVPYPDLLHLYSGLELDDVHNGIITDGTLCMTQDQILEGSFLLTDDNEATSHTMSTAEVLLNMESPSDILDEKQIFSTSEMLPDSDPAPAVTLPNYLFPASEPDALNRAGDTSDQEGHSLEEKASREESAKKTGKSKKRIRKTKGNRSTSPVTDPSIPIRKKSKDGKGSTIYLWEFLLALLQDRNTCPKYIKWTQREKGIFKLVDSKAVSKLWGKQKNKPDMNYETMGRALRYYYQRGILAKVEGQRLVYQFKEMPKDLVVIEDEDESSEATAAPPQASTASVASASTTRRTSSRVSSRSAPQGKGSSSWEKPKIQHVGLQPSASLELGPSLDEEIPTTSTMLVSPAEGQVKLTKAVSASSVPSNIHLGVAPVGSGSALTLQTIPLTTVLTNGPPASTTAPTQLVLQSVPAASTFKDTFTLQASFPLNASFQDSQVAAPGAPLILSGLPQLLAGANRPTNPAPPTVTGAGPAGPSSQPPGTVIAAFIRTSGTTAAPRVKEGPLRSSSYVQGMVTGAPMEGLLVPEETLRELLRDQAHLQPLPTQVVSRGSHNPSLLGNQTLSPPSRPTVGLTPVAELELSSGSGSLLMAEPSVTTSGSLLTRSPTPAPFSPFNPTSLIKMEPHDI
Sequence of HSF1 (Q00613 whole entry): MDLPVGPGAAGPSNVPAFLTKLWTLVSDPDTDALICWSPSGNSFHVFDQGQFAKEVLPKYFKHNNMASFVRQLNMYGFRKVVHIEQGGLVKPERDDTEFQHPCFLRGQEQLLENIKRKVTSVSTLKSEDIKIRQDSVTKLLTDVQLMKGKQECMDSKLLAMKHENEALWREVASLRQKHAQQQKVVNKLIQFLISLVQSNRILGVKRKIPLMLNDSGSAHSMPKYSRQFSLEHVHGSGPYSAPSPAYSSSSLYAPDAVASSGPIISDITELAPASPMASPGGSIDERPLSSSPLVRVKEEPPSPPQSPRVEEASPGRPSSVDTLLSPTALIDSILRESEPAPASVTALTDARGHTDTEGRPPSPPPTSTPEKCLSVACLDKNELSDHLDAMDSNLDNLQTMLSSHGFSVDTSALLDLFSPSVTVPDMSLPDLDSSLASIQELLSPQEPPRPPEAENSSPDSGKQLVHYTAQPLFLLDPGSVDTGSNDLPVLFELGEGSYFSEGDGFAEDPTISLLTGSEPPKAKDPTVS
Sequence of ETV5 (P41161 whole entry): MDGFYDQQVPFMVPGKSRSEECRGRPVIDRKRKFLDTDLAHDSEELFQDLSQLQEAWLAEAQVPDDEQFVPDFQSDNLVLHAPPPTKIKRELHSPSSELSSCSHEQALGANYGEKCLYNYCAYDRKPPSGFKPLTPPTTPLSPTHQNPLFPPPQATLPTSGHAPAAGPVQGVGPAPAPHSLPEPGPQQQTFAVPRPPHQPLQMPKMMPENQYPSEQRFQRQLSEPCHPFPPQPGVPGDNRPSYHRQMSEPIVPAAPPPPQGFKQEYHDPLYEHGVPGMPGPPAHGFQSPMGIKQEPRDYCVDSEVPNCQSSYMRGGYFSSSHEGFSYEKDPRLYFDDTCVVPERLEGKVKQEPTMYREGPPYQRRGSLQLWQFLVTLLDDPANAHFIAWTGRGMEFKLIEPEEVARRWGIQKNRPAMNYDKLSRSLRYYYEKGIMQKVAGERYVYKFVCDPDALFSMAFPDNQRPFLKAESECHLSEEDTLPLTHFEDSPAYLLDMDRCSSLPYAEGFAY

With TCCTAA the binding signal [1] was 1.41 fold enrichment (6-mer frequency, TF over GST control), the binding signal [2] was 1.4 fold enrichment (6-mer frequency, TF over GST control) and the binding signal [3] was 1.66 fold enrichment (6-mer frequency, TF over GST control). For the same sequence, the binding signal [4] was 1.38 fold enrichment (6-mer frequency, TF over GST control), the binding signal [5] was 1.44 fold enrichment (6-mer frequency, TF over GST control) and the binding signal [6] was 1.39 fold enrichment (6-mer frequency, TF over GST control). The binding signal [7] was 1.47 fold enrichment (6-mer frequency, TF over GST control), the binding signal [8] was 1.57 fold enrichment (6-mer frequency, TF over GST control) and the binding signal [9] was 2.09 fold enrichment (6-mer frequency, TF over GST control). The binding signal [10] was 1.32 fold enrichment (6-mer frequency, TF over GST control), the binding signal [11] was 1.55 fold enrichment (6-mer frequency, TF over GST control) and the binding signal [12] was 1.36 fold enrichment (6-mer frequency, TF over GST control). The binding signal [13] was 1.49 fold enrichment (6-mer frequency, TF over GST control), the binding signal [14] was 1.6 fold enrichment (6-mer frequency, TF over GST control) and the binding signal [15] was 1.48 fold enrichment (6-mer frequency, TF over GST control). For the same sequence, the binding signal [16] was 1.5 fold enrichment (6-mer frequency, TF over GST control), the binding signal [17] was 1.45 fold enrichment (6-mer frequency, TF over GST control) and the binding signal [18] was 1.55 fold enrichment (6-mer frequency, TF over GST control).
